Laboratory results from PubChem BioAssay (EPA / NIEHS).
A structure can be active in one record and inactive in another. The source made the active and inactive calls. How the source made its calls: active means hit-call score of the fitted dose curve at least 0.9, where 1 is the maximum; inactive means score below 0.9.

Assay: BSK_3C_Vis: BioMAP Diversity Plus: 3C Assay for Morphology Visualization (AID 2283025);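 further: fitted both ways so gain or loss versus DMSO counts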
Settings: primary human endothelial cells (HUVEC)
Description: BSK_3C is a cell-based, multiplexed-readout assay that uses umbilical vein endothelium, a human vascular primary cell, with measurements taken at 24 hours after chemical dosing in a 96-well plate.BSK_3C_Vis is an assay component measured in the BSK_3C assay. It measures NA related to cell morphology using light microscopy technology.Data from the assay component BSK_3C_Vis was analyzed into 1 assay endpoint. This assay endpoint, BSK_3C_Vis, was analyzed with bidirectional fitting relative to DMSO as the negative control and baseline of activity. Using a type of morphology reporter, gain or loss-of-signal activity can be used to understand changes in the background control. Furthermore, this assay endpoint can be referred to as a secondary readout, because this assay has produced multiple assay endpoints where this one serves a background control function. To generalize the intended target to other relatable targets, this assay endpoint is annotated to the cell morphology intended target family, where the subfamily is cell conformation.
The levels of cell surface (or secreted, indicated by the prefix "s") biomarker endpoints were measured by ELISA. Overt cytotoxicity to cells in confluent adherent cultures (all systems other than the BT system) was assessed by measuring total protein levels using sulforhodamine B (SRB) staining in parallel cultures at the time of biomarker measurements, indicated as SRB endpoints. For proliferation assays for adherent cell types, individual cell types are cultured at sub-confluence and relative cell numbers quantified by SRB staining at time points optimized for each system (48 h: 3C and CASM3C systems; 72 h: BT and HDF3CGF systems; 96 h: SAg system). SRB was performed by staining cells with 0.1% SRB after fixation with 10% TCA and reading wells at 560 nm.Viability and proliferation of PBMC (T cells) was quantified by Alamar Blue reduction for the SAg and BT systems. For PBMC viability (referred to as PBMC Cytotoxicity within the assay endpoint names), cells were plated (75,000/well in a 96-well plate) and then chemical samples added for 1 h before addition of activators, SEB and TSST-1 (20 ng/mL final concentration each). Cells were incubated for 90 h. Then, Alamar Blue (20 uL/well) (Invitrogen, Cat DAL1100) was added for 6 h, and the plates were read with a fluorescence microplate reader at 546/580 nm (excitation/emission). For PBMC proliferation, cells were plated and activated as above but incubated for only 16 h prior to addition of Alamar Blue. Plates were read after 6 h.

| Compound | outcome | AC50 |
| --- | --- | --- |
| Clc1ccc(Cl)cc1 | inactive | – |
| CCCCCCOC(=O)c1ccccc1C(=O)OCCCCCC | inactive | – |
| Cc1cccc(C)c1N | inactive | – |
| CCC(=O)O[C@H]1CC[C@H]2[C@@H]3CCC4=CC(=O)CC[C@]4(C)[C@H]3CC[C@]12C | – | 20.7 µM (active) |
| C[C@]12CCC(=O)C=C1CC[C@@H]1[C@@H]2CC[C@@]2(C)[C@H]1CC[C@]2(C)O | inactive | – |
| Cc1ccccc1O | inactive | – |
| O=C(NC(=O)c1cc(F)c(F)cc1Cl)Nc1cc(F)ccc1N1CCC(C(=O)O)CC1 | inactive | – |
| CC(C)C(=O)OCC(C)(C)C(OC(=O)C(C)C)C(C)C (stereo not given) | inactive | – |
| COc1ccc(O)c(C(C)(C)C)c1 | inactive | – |
| CCCCCCCCOC(=O)c1ccccc1C(=O)OCCCCCCCC | inactive | – |
| CCCN(CCC)N=O | inactive | – |
| Cc1ccccc1[N+](=O)[O-] | inactive | – |
| ClC1=C(Cl)[C@]2(Cl)[C@@H]3[C@H]4C[C@H]([C@@H]5O[C@H]45)[C@@H]3[C@@]1(Cl)C2(Cl)Cl | inactive | – |
| Cc1cc(-c2ccc(N)c(C)c2)ccc1N | inactive | – |
| CN(C)c1nc(=O)n(C2CCCCC2)c(=O)n1C | inactive | – |
| Oc1ccc(C(c2ccc(O)cc2)(C(F)(F)F)C(F)(F)F)cc1 | – | 18.7 µM (active) |
| c1ccc(-c2ccccc2)cc1 | inactive | – |
| Oc1c(Cl)c(Cl)c(Cl)c(Cl)c1Cl | inactive | 14.1 µM (active) |
| CCC(C)(CC)c1cc(NC(=O)c2c(OC)cccc2OC)on1 | inactive | – |
| CCC(C)c1cc([N+](=O)[O-])cc([N+](=O)[O-])c1O (stereo not given) | – | 9.8 µM (active) |

| Compound | outcome | AC50 |
| --- | --- | --- |
| N#Cc1ccc(N(CC(N)=O)CC(F)(F)F)cc1C(F)(F)F | inactive | – |
| CCCCCCCCCC[N+](C)(C)CCCCCCCCCC | – | 4.15 µM (active) |
| CCOP(=S)(OCC)SCSC(C)(C)C | inactive | – |
| c1cc2ccc3cccc4ccc(c1)c2c34 | inactive | – |
| Oc1ccc(Cl)cc1Cl | inactive | – |
| CCOCCOC(C)=O | inactive | – |
| O=S(=O)(O)C(F)(F)C(F)(F)C(F)(F)C(F)(F)F | inactive | – |
| CCCCCCCCCc1ccc(O)cc1 | – | 38.7 µM (active) |
| Sc1ccccc1 | inactive | – |
| ClC1=C(Cl)[C@]2(Cl)[C@@H]3[C@@H](Cl)[C@H]4O[C@H]4[C@@H]3C1(Cl)C2(Cl)Cl | inactive | – |
| Nc1ccc(-c2ccc(N)cc2)cc1 | inactive | – |
| Cc1cc(O)ccc1Cl | inactive | – |
| C[C@]12CCC(=O)C=C1CC[C@@H]1[C@@H]2CC[C@]2(C)C(=O)CC[C@@H]12 | inactive | – |
| ClC1=C(Cl)[C@]2(Cl)[C@@H]3[C@@H]4C[C@@H]([C@H]5O[C@@H]45)[C@@H]3[C@@]1(Cl)C2(Cl)Cl | – | 13.7 µM (active) |
| C1CC2OC2CC1C1CO1 (stereo not given) | inactive | – |
| Clc1ccc(C(Cl)(Cl)Cl)cc1 | inactive | – |
| CCC(C)(c1ccc(O)cc1)c1ccc(O)cc1 | – | 39 µM (active) |
| O=C(N[C@H]1CN2CCC1CC2)c1cc2ccoc2cn1 | inactive | – |
| CC(c1ccc(O)cc1)(c1ccc(O)cc1)c1ccc(O)cc1 | – | 39 µM (active) |
